Screening results from PubChem.
4-MU autofl: qHTS Assay for Spectroscopic Profiling in 4-MU Spectral Region; compound autofluorescence, 340/450 nm, 4-MU equivalents; hits give high values; max dye-equivalent concentration, M; 59,000 tested, 11% active; AID 589, 2007; in the data active means max dye-equivalent concentration above about 10 nM; inconclusive means mostly about 1.1 nM to 9.6 nM
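Compounds in 100 mM Tris, pH 8.0, sat 15 min at room temperature before fluorescence was read at 340 nm excitation/450 nm emission; a per-plate six-point 4-MU standard curve converted signals to dye-equivalent concentration at each compound concentration.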
HSD17B inhib: qHTS Assay for Inhibitors of HSD17B4, hydroxysteroid (17-beta) dehydrogenase 4 | 3-hydroxyacyl-CoA dehydrogenase type-2 (Homo sapiens), Q99714 | recombinant HSD17B10, NADH fluorescence kinetic | Potency, µM (series often up to 57.1 µM), for inactives: at the top dose activity change, negative = inhibition, actives largely listed as inhibitors | 75,000 tested, 7.6% active | AID 893, 2007;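 further: the protocol describes HADH2 (HSD17B10) and not the HSD17B4 of the title; potency means the concentration at half of the fitted maximal effect; on the % scale 0 is the no-effect control and ±100 the full control effect; nearly all actives have a fitted effect of over 70% in size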
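Enzyme plus compound, 15 min room temperature; substrate mix added (NAD+ 1 mM, beta-hydroxybutyryl-CoA 90 uM final); plates read kinetically for NADH fluorescence. HADH2 was His-tagged, E. coli-derived, 20 nM.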
A350 autofl: qHTS Assay for Spectroscopic Profiling in A350 Spectral Region. max dye-equivalent concentration, M. 59,000 tested, 11% active. Compound autofluorescence, 340/450 nm, Alexa 350 dye-equivalents; hits give high values; in the data active means max dye-equivalent concentration above about 10 nM; inconclusive means mostly about 1.1 nM to 9.6 nM
AID923: qHTS Assay for Allosteric/Competitive Inhibitors of Caspase-1: Spectroscopic Profiling in AFC Spectral Region; compound fluorescence, AFC spectral region (405/520 nm); Potency, µM (titrated, usually from 57.5 µM), for inactives: at the highest dose fluorescence increase, usual class: activators; 75,000 tested, 1.1% active; AID 923, 2007; further: potency means the concentration at half of the fitted maximal effect; 0% is about no effect
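Baseline compound fluorescence (AFC region, 405 nm ex/520 nm em) taken from the intercept of kinetic reads with 50 nM caspase-1 and 5 uM Ac-WEHD-AFC; normalized to an on-plate AFC standard curve; compounds titrated up to 57 uM.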
HADH2 inh: qHTS Assay for Inhibitors of HADH2 (Hydroxyacyl-Coenzyme A Dehydrogenase, Type II) | 3-hydroxyacyl-CoA dehydrogenase type-2 (Homo sapiens), Q99714 | recombinant HADH2, NADH fluorescence, beta-hydroxybutyryl-CoA | 73,000 tested, 3.4% active | Potency, µM (doses to about 57.1 µM), inactives show at the highest dose activity change, negative = inhibition, hits mostly inhibitors | AID 886, 2007; further: potency means the concentration at half of the fitted maximal effect; on the % scale 0 is the no-effect control and ±100 the full control effect; nearly all actives have a fitted effect of over 60% in size
Target sequence (Q99714 whole entry, looked up, one chain of several): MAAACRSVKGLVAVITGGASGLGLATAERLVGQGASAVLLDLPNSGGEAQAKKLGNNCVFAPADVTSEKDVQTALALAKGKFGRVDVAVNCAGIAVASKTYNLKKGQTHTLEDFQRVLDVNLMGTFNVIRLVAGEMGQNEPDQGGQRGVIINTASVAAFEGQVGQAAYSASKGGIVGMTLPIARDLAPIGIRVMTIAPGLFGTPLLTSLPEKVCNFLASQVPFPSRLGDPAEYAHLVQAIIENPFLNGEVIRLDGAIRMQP
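Activity measured as NADH fluorescence gain (360/450 nm), taken as the change between first and last reads of a 4-min kinetic run. Conditions: pH 9.0 Tris buffer, 20 nM E. coli-expressed His-tagged enzyme, 1 mM NAD+, 90 uM beta-hydroxybutyryl-CoA; 15-min compound preincubation.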
Active calls of the source: *; [ ] = dose if it differs, or a comment. Shown are actives, neighbours in structure and some others; about 13% of the full set was active somewhere. Unless noted, the call rests on the fitted dose curve; in most records, active means well fitted curve in the direction sought with a large enough effect; inconclusive means small, poorly fitted or top-dose-only effect, or another doubt; inactive means no such curve, though single readings can be large; an effect the other way counts as inactive or inconclusive.

Results for CC(=O)c1c(C)nn(CC(O)Cn2c3c(c4cc(C)ccc42)CCCC3=O)c1C (configuration not stated) ?
4-MU autofl: 1.1e-07M*; HSD17B inhib: 25µM*; A350 autofl: 9.5e-08M*; AID923: 7%; HADH2 inh: inconclusive

How did Cc1onc(-c2ccccc2Cl)c1C(=O)OCC(=O)N1CCCc2ccccc21 do in these assays?
4-MU autofl: inactive; HSD17B inhib: -13%; A350 autofl: inactive; AID923: 0%; HADH2 inh: 6%

Results for c1ccc(-n2ncc3c(NCCN4CCCCC4)ncnc32)cc1 ?
4-MU autofl: inactive; HSD17B inhib: 25µM*; A350 autofl: inactive; AID923: -2%; HADH2 inh: 2%

Results for FC(F)(F)c1cc(-c2ccco2)nc(NCc2cccs2)n1 ?
4-MU autofl: inconclusive; HSD17B inhib: 25µM*; A350 autofl: inconclusive; AID923: 2%; HADH2 inh: -16%

What do the screens show for `CN(C)CCCO[C@H]1[C@H]([C@H](O)CO)O[C@H]2OC(C)(C)O[C@@H]21`?
4-MU autofl: inconclusive; HSD17B inhib: 3%; A350 autofl: inconclusive; AID923: -2%; HADH2 inh: 9%

What do the screens show for `CCN1CCN(c2cc(C)c3cc(NC(=O)c4cnccn4)ccc3n2)CC1`?
HSD17B inhib: -6%; AID923: 1%; HADH2 inh: -14%

Results for CN(C)[C@@H]1C(=O)C(C(N)=O)=C(O)[C@]2(O)C(=O)C3=C(O)c4c(O)ccc(Cl)c4[C@H](O)[C@H]3C[C@@H]12 ?
4-MU autofl: inconclusive; HSD17B inhib: inconclusive; A350 autofl: inconclusive; AID923: 11%[25.7 µM]; HADH2 inh: inconclusive

Results for COc1cc2[nH]c3c(N4CCN(c5ccc(Cl)cc5)CC4)ncnc3c2cc1OC ?
4-MU autofl: 2.7e-08M*; HSD17B inhib: 32µM*; A350 autofl: 3.8e-08M*; AID923: 0%; HADH2 inh: -8%

What do the screens show for `O=C(N/N=C\c1ccccc1O)c1ccccc1O`?
HSD17B inhib: 32µM*; AID923: 2%; HADH2 inh: -11%

What do the screens show for `CC(=O)N1CN(Cc2ccccn2)Cc2c1sc1c2CCCC1`?
4-MU autofl: inconclusive; HSD17B inhib: 6%; A350 autofl: 1.3e-08M*; AID923: 20%; HADH2 inh: 1%

What do the screens show for `O=C(NCCOC(=O)c1ccc(Cl)c(S(=O)(=O)N2CCCCC2)c1)c1ccncc1`?
4-MU autofl: 1.1e-08M*; HSD17B inhib: -15%; A350 autofl: 1.6e-08M*; AID923: -2%; HADH2 inh: 0%

How did Cc1ccc2[nH]c3c(N4CCCCCC4)ncnc3c2c1 do in these assays?
4-MU autofl: inactive; A350 autofl: inconclusive

Results for Cc1cc(N2CCN(C)CC2)nc2ccc(NC(=O)c3ccc(Br)o3)cc12 ?
4-MU autofl: inconclusive; HSD17B inhib: -5%; A350 autofl: inconclusive; AID923: 1%; HADH2 inh: -8%

Results for C=CCn1c(SCC(=O)Nc2ccc3c(c2)CCC3)nnc1-c1cccs1 ?
4-MU autofl: inactive; HSD17B inhib: 3%; A350 autofl: inactive; AID923: 2%; HADH2 inh: -2%

What do the screens show for `Cc1ccc2c(c1)c(C)c(C)n2CC(O)Cn1nc(C)c(Br)c1C` (configuration not stated)?
4-MU autofl: 2.9e-08M*; HSD17B inhib: inconclusive; A350 autofl: 3e-08M*; AID923: -2%; HADH2 inh: inconclusive

How did Cc1cccc(-n2c(SCCC(=O)O)nnc2-c2cccs2)c1C do in these assays?
4-MU autofl: inactive; HSD17B inhib: 25µM*; A350 autofl: inactive; AID923: 0%; HADH2 inh: 10%

How did C=C1C2CC[C@@]3(C)C(c4ccoc4)OC(=O)C[C@@]13OC1CC(OC(C)=O)C(C)(C)C(CC(=O)OC)[C@@]12C (some centres not stated) do in these assays?
HSD17B inhib: 4%; AID923: 1%

What do the screens show for `Cc1cccc(-n2ncc3c(NCc4ccccn4)ncnc32)c1`?
4-MU autofl: inactive; HSD17B inhib: 20µM*; A350 autofl: inconclusive; AID923: 1%; HADH2 inh: 27%
